Hits are enriched below; roughly 2.4% of the tested compounds scored in any of these assays.
HSF-1 act: HSF-1 activators, primary screen, NIH3T3-HGL cells, MG132 stress, luminescence, single point | 300,000 tested, 1.7% active | NIH3T3-HGL HSF-1 luciferase reporter, 8 h; 100% = twice DMSO control signal | activation, % at 9 µM;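 active = mean replicate activation of at least 50% with a set share of replicates each reaching 50%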
HSF1 inh: HSF1 inhibitors in luciferase reporter cells, primary screen, cell-based, NIH3T3, luminescence. NIH3T3-HGL HSE-luciferase, MG132-induced, luminescence 8 h; active compounds read low. activity change, negative = inhibition, % at 7.5 µM (by protocol). 300,000 tested, 0.77% active;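 active = more than half of replicate wells show activity change below -50%, luminescence cut by over half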;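 note: luciferase reports HSF-1 transcriptional activity via heat shock element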
TLR9-MyD88 block: inhibitors of TLR9-MyD88 association in cells, primary screen, cell-based, CHO, BLA complementation, fluorescence; Toll-like receptor 9 (Homo sapiens) + Myeloid differentiation primary response protein …; CCF4 FRET ratio; inhibition, % at 4.98 µM; 340,000 tested, 0.21% active;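 active = inhibition above the mean over all tested compounds plus 3 SD, cut at about 21% in these data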
NOD2-RIPK2 inh: NOD2-RIPK2 binding disruptors in cells, primary screen, fluorescence, CHO cells, BLA complementation; CCF4 ratio; inhibition, % at 4.98 µM; 360,000 tested, 0.38% active; AID 624267, 2012; in the data active = inhibition above about 21%
TLR4-MyD88 BLA: inhibitors of TLR4-MyD88 association in cells, primary screen, cell-based, HeLa CL3-4, BLA complementation, FRET ratio. Toll-like receptor 4 (Homo sapiens) + Myeloid differentiation primary response protein …. HeLa CL3-4 TLR4/MyD88 BLA complementation. inhibition, % at 8.4 µM. 200,000 tested, 0.18% active. AID 861, 2007; in the data active = inhibition above about 25%
A number is an active result; . = inactive; ? = inconclusive; / = no result given.

SMILES | HSF-1 act | HSF1 inh | TLR9-MyD88 block | NOD2-RIPK2 inh | TLR4-MyD88 BLA
O=C(CC(O)(c1ccccc1)c1ccccc1)Nc1ccccn1 | / | / | . | . | /
CCCS(=O)(=O)N1CCCC(C(=O)NCCCN(CC)c2cccc(C)c2)C1 (stereo not drawn) | 55.5 | . | . | . | .
O=C(CCCNC(=O)/C(=C\c1ccccc1F)NC(=O)c1ccccc1)OCc1ccccc1 | . | -56.3 | . | . | .
O=[N+]([O-])c1ccc2sc(SCc3nc4ccccn4c3Br)nc2c1 | . | . | / | / | .
CCCCOc1ccc(C(=O)Nc2cccc(C)n2)cc1 | 57 | . | . | . | .
Clc1ccccc1OCc1nnc(-c2ccccc2Br)o1 | . | . | . | . | .
Nc1nc(-c2ccccc2)cn1N | . | . | . | . | .
CCOC(=O)Cc1csc(NC(=O)c2sc3nc4ccc(CC)cc4cc3c2N)n1 | . | -53.7 | . | . | .
Cn1nc(C(C)(C)C)cc1C(=O)N1CCCCC1c1cc(C(=O)N2CCOCC2)no1 (stereo not drawn) | / | / | / | . | /
Cc1ncc([N+](=O)[O-])n1CC(=O)NCCc1ccccc1 | . | -62 | . | . | .
COc1ccc(S(N)(=O)=O)cc1C(=O)NNC(=O)c1cccc(S(=O)(=O)N2CCOCC2)c1 | / | / | . | . | /
Cc1nnc(NC(=O)C2CCN(C(=O)c3ccco3)CC2)s1 | . | . | . | . | /
C/C(=N/NC(=O)c1cc2ccccc2cc1O)c1ccco1 | 93 | . | . | . | /
CCOC(=O)c1c(NC(=O)COc2ccccc2C#N)sc2c1CC(C)(C)NC2(C)C | . | -53 | . | . | /
COc1ccc(S(=O)(=O)Nc2ccncc2)c(C)c1C | 60 | . | . | . | .
O=C(NC1CC1)c1ccc(-c2cnc3cccnn23)cc1 | / | / | / | . | /
CSc1c(C#N)c(N)nc2sc(C(=O)c3ccccc3)c(N)c12 | 116 | . | . | . | /
c1ccc(CCCCc2ccncc2)cc1 | / | / | . | . | /
CCCn1c(-c2cccs2)nc2c1c(=O)[nH]c(=O)n2Cc1ccccc1 | . | . | . | . | .
CSc1ncccc1C(=O)Nc1cccc(S(=O)(=O)N2CCCCCC2)c1 | / | / | . | . | /
COCCCNC(=O)CN1C(=O)c2ccccc2C1=O | . | . | . | . | .
CCOc1ncccc1C(=O)Nc1cc(S(=O)(=O)N2CCCCC2)ccc1C | / | / | . | . | /
CCC(c1nnnn1Cc1ccco1)N(Cc1cc2cc(C)cc(C)c2[nH]c1=O)CC1CCCO1 (stereo not drawn) | 64 | . | . | . | .
CSCCC(NS(=O)(=O)c1ccc(C)cc1)C(=O)N1CC=C(c2ccccc2)CC1 (stereo not drawn) | . | . | . | . | /
O=C(O)c1ccccc1COc1ccccc1Cl | . | -56 | . | . | .
SMILES | HSF-1 act | HSF1 inh | TLR9-MyD88 block | NOD2-RIPK2 inh | TLR4-MyD88 BLA
CCC(=O)N(CCC(c1ccco1)c1ccccc1OC)Cc1cccs1 (stereo not drawn) | . | -75 | . | . | .
CCOc1cc(N2CCOCC2)c(OCC)cc1NC(=O)COc1ncnc2ccccc12 | . | . | . | . | .
Cc1ccc(C)c(S(=O)(=O)N2CCN(c3nc(-c4cccnc4)nc4ccccc34)CC2)c1 | / | / | . | . | /
Cc1ccc(NC(=O)C(c2ccccc2)N2CCN(CC(=O)NC3CC3)CC2)cc1 (stereo not drawn) | / | / | . | . | /
O=c1cnn(Cc2ccc(F)cc2)c2ccccc12 | . | . | . | . | /
COc1cc2oc3ccc(C#Cc4ccc(N)cc4)cc3c(=O)c2cc1OC | . | . | . | . | /
COc1cc(NC(=S)NC(C)(C)C)c(OC)cc1Cl | 63 | . | . | . | .
O=C(CC(Nc1ccc(Cl)cc1Cl)C(=O)O)c1ccccc1 (stereo not drawn) | . | -89.4 | . | . | /
COc1cc(C(c2c(C)[nH][nH]c2=O)c2c(C)[nH][nH]c2=O)ccc1OCc1ccc([N+](=O)[O-])cc1 | 205.1 | . | . | . | .
Cc1ccc(S(=O)(=O)Nc2ccc(C(=O)NCCCn3ccnc3)cc2)cc1[N+](=O)[O-] | / | / | . | . | /
COc1ccc(C=C(c2nc3ccccc3s2)c2nc3ccccc3s2)cc1O | 132 | . | . | . | .
CC(=O)n1cc(N(C(=O)CCl)c2ccc(Cl)cc2)c2ccccc21 | . | -84 | / | . | /
CCOc1cc(/C=C\[N+](=O)[O-])ccc1OCC(=O)N1CCOCC1 | 310 | . | . | . | .
Cc1cc(C)c2[nH]c(=O)c(CN(Cc3ccco3)C(=S)NCC3CCCO3)cc2c1 (stereo not drawn) | 70 | . | . | . | .
Cc1ccc(NS(=O)(=O)c2ccc(C)c(C(=O)Nc3ccc(S(=O)(=O)Nc4onc(C)c4C)cc3)c2)cc1 | / | / | . | . | /
Cc1occc1C(=O)N/N=C/C=C/c1ccccc1 | . | . | . | . | .
CCCCCCCCN1C(=O)[C@H](CC(=O)N2CCCC2)C[C@@]2(C(=O)OCC)CCCC=C12 | / | / | / | . | /
COc1ccc(C(=O)Nc2ccc3ccccc3c2)cc1OC | 64 | . | . | . | /
CCN(CC)c1ccc(C(=O)OCC(=O)Nc2sccc2C#N)cc1 | 58 | . | . | . | .
Cc1ccc(NC(=O)CN2C(=O)NC3(CCc4ccccc43)C2=O)cc1S(=O)(=O)N1CCCCC1 (stereo not drawn) | . | . | . | . | /
O=C(Nc1ccc(Nc2ccccc2)cc1)c1cccc(F)c1 | 67 | . | . | . | /
CNC(=S)N/N=C/c1c(Cl)cccc1Cl | . | -59.0 | . | . | .
CCC(CC)CN1CCN=C1N(C)C | . | . | . | . | /
CC(Sc1nnc(-c2ccccc2)c(-c2ccccc2)n1)C(=O)NCC1CCCO1 (stereo not drawn) | / | / | . | . | /
Cc1occc1C(=O)N/N=C/C(Br)=C\c1ccccc1 | 363.2 | . | . | . | /
SMILES | HSF-1 act | HSF1 inh | TLR9-MyD88 block | NOD2-RIPK2 inh | TLR4-MyD88 BLA
FC(F)(F)Oc1ccc(Nc2nc3ccccc3o2)cc1 | 78 | . | . | . | .
Cc1cc(C)nc(SCC(=O)N/N=C\C(Br)=C\c2ccccc2)n1 | ? | . | . | . | .
COCc1cc(CN2CCN(CCCc3ccccc3)C(CCO)C2)ccc1OC (stereo not drawn) | . | . | . | . | /
c1cc2c(c(CC3CO3)c1CC1CO1)OCCOCCOCCOCCO2 (stereo not drawn) | / | / | . | . | /
CC(C)[C@H](NC(=O)Cc1ccccc1)C(=O)OCc1cc(=O)n2c(n1)sc1ccccc12 | . | -72 | . | . | .
COc1ccc2c(c1)c(C(=O)CN1CCCCC1)c(C)n2C | 72 | . | . | . | /
CC(C)(C)C(=O)N1CCN(CCN2C(=O)c3cccc4cccc(c34)C2=O)CC1 | . | -53 | . | . | /
O=[N+]([O-])c1cccnc1NCCNc1ncc(C(F)(F)F)cc1Cl | 85 | . | . | . | .
CCOc1ccc(/C=C/C(=O)C(C(N)=O)=C2SCCS2)cc1 | 75 | . | . | . | .
COc1ccc([C@H]2CC(=O)C=C(C#CC(C)(C)C)C2)cc1 | / | / | . | . | /
